A selection: hits, their analogues and other compounds. The true share with any hit is near 5.4%.
HSF1 activator = increases HSF-1 driven luciferase reporter signal; NIH3T3-HGL HSF-1 luciferase reporter, MG132, 8 h; 100% = twice DMSO control signal; activation, % at 9 µM; actives 1.7% (n = 300,000); AID 504408;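 active = mean replicate activation of at least 50% with a set share of replicates each reaching 50%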;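 also: 0% = median of the neutral control wells and 100% = twice that signal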
NR0B1 inh = inhibitors of human orphan nuclear receptor DAX1 (NR0B1) | HEK293 Gal4-DAX1 luciferase reporter, luminescence | inhibition, % at 6.75 µM | actives 0.99% (n = 340,000) | AID 504766;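 active = inhibition above the mean over all tested compounds plus 3 SD, cut at about 4.2% in these data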;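 also: 0% = DAX1-transfected cells with DMSO and 100% = empty-vector control cells with DMSO; inhibition shows as a rise in luminescence from relieved DAX1 repression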
Target sequence (P51843 207-470 limits assumed): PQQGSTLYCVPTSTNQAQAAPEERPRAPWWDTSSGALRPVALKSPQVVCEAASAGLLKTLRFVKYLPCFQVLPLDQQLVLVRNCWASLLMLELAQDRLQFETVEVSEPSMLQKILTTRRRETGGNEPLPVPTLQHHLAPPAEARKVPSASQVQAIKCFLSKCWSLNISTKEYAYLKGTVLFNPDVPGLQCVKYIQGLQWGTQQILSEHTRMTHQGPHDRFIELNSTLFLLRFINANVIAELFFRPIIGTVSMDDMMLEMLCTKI
AHR activator = human AHR activation | P35869 | AHR-responsive luciferase reporter cells, luminescence | activation, % at 5 µM | actives 2.5% (n = 320,000) | AID 2796; in the data active = activation above about 47%;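 also: 0% = vehicle wells and 100% = reference agonist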
FXN GAA850 act = activators of GAA850 frataxin (FXN) promoter; HEK293 lucGAA850 FXN promoter luciferase reporter, 24 h; percent of 10 µM SAHA response; activation, % at 6 µM; AID 540364; actives 0.56% (n = 360,000);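 active = activation above the average of all compounds screened plus 3 SD, cutoff fixed separately per campaign, cut at about 7.5% in these data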;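 also: 0% = DMSO wells and 100% = 10 µM SAHA wells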
HSF1 inh = HSF1 inhibition. actives 0.77% (n = 300,000). AID 2098. NIH3T3-HGL HSE-luciferase, MG132-induced, luminescence 8 h; hits give low values. activity change, negative = inhibition, % at 7.5 µM (by protocol);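 active = more than half of replicate wells show activity change below -50%, luminescence cut by over half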;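 also: luciferase reports HSF-1 transcriptional activity via heat shock element; 0% = median of DMSO wells and -100% = zero luminescence signal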
* = called active by the depositor; nt = not tested or not shown.

SMILES | HSF1 activator | NR0B1 inh | AHR activator | FXN GAA850 act | HSF1 inh
CC(=O)c1c(C)[nH]c(C(=O)Nc2ccccc2Cl)c1C | 19 | 0 | 59* | 5 | 9
CC(C)C(NC(=O)c1ccco1)C(=O)NCc1ccc(C(=O)O)cc1 (centres undefined) | -13 | 2 | 0 | 0 | -5
Cc1ccc(C2=NS(=O)(=O)N(C)C(C(=O)NC(C)c3ccccc3)=C2)cc1 (centres undefined) | 13 | 0 | 0 | 0 | 5
COc1ccc(CCNC(=O)c2ccc3c(c2)OCCO3)cc1 | 31 | 0 | 12 | 4 | 12
CCC(=NNS(=O)(=O)c1ccc(C)cc1)c1ccc(OC)c(C)c1 | nt | 1 | nt | 3 | nt
COc1ccccc1N1CCN(C(=O)c2cccc(S(=O)(=O)Nc3ccccc3F)c2)CC1 | nt | 0 | 2 | 2 | nt
O=C(Nc1ccc(F)cc1)c1ccccc1 | 65* | 1 | 1 | 2 | 29
CCCS(=O)(=O)N1CCC(C(=O)N2CCC(Cc3ccccc3)CC2)CC1 | 0 | -2 | 1 | -2 | -2
S=C(NCCc1ccc(Cl)cc1)NC1CCCC1 | 27 | -2 | 3 | 6 | 14
Cc1ccc(-n2c(C)cc(/C=c3/sc4nc5ccccc5n4c3=O)c2C)cc1 | -85 | nt | -1 | nt | -82*
CCN1C[C@@H]2[C@@H]3C(=O)N(Cc4ccccc4)C(=O)[C@@H]3[C@](Cc3ccccc3)(C1=O)N2C(=O)c1ccc(Cl)cc1 | nt | -1 | nt | -2 | nt
Cn1nc([N+](=O)[O-])nc1S(C)(=O)=O | 32 | -1 | nt | 18* | 17
Cc1ccc(Nc2nc(CSc3nnnn3-c3ccccc3)cs2)cc1 | 70* | -2 | 30 | -2 | 31
Cc1ccc2nc(-c3ccc(NC(=O)COC(=O)c4ccco4)cc3)sc2c1 | 17 | 2 | -9 | 6 | -8
CCC(C)NC(=O)c1cc2c(=O)n3cccc(C)c3nc2s1 (centres undefined) | 10 | 0 | 65* | 2 | -7
O=C(NCCN1CCN(c2ccccc2)CC1)c1cccn2c(=O)c3cc(Cl)ccc3nc12 | 9 | 0 | 94* | 0 | -6
Cc1ccc(NC(=O)c2ccc3snnc3c2)cc1 | 29 | 0 | 63* | 5 | 46
C[C@@H]1CCCCO[C@@H](CN(C)C(=O)Nc2ccc3c(c2)OCO3)[C@@H](C)CN([C@H](C)CO)C(=O)c2cc(N(C)C)ccc2O1 | nt | 4.3* | nt | -2 | nt
Cc1cc(C)c(C)c(S(=O)(=O)ON2C(=O)c3ccccc3C2=O)c1C | 52* | 2 | 1 | 2 | 41
COc1cc(NC(=O)c2ccccc2F)c(OC)cc1NC(=O)CN1CCOCC1 | -2 | 0 | 51* | 2 | 8
CSc1nc(N)c(C(=O)Nc2ccc([N+](=O)[O-])cc2)s1 | 17 | 1 | 6 | 0 | 10
Cc1ccccc1C(=O)Nc1ccnn1C1CCN(C(=O)C2CCOC2)CC1 (centres undefined) | 12 | 0 | 0 | -1 | -6
CCSc1ccccc1-c1nc(-c2ccncc2)no1 | 10 | 1 | 65* | 0 | 19
CCN1CCN(S(=O)(=O)c2ccc(C(C)(C)C)cc2)CC1 | 6 | -2 | -1 | 0 | -1
CN(C)C(=O)c1ccc(Cc2cn(C)c3ccccc23)nc1 | nt | nt | nt | 1 | nt
SMILES | HSF1 activator | NR0B1 inh | AHR activator | FXN GAA850 act | HSF1 inh
O=C(NCC1CCOCC1)C1CCC(=O)N(Cc2cccc(C(F)(F)F)c2)C1 (centres undefined) | -13 | 1 | -1 | 0 | -5
CCN1C[C@@H]2[C@@H]3C(=O)N(C)C(=O)[C@@H]3[C@](CC)(C1=O)N2C(=O)c1ccccc1 | nt | 0 | nt | 1 | nt
CC(C)c1ccc(S(=O)(=O)c2cn(Cc3ccc(F)cc3)c3cc4c(cc3c2=O)OCO4)cc1 | -31 | nt | 0 | nt | -16
CCOC(=O)c1nc2ccc(C)cc2c2c1C1CC(c3c(Cl)cccc31)N2C(=O)OCc1ccccc1 (centres undefined) | nt | 0 | nt | -1 | nt
Cc1cc(C(=O)CSc2nc3ccc(Cl)cc3[nH]2)c(C)n1C | 24 | 0 | 79* | 5 | 12
Cc1ccc(O)c(NC(=O)C2=CC(c3cccs3)=NS(=O)(=O)N2C)c1 | 0 | 1 | 52* | -2 | -8
CC(NC(=O)NC12CC3CC(CC(C3)C1)C2)C1CCCO1 (centres undefined) | 2 | 7.2* | -1 | -1 | -3
Cc1oc(-c2ccc(Cl)cc2)cc1-c1nn2c(-c3ccoc3C)nnc2s1 | -13 | 1 | 52* | 2 | 2
Cc1ccccc1/[N+]([O-])=C/c1cccs1 | 95* | -1 | -1 | 1 | 50
CC(NC(=O)c1cc(-c2ccccn2)nc2ccc(Cl)cc12)C1CCCO1 (centres undefined) | -8 | 3 | 52* | -1 | 2
COc1cccc(/C=N/NC(=O)c2cccs2)c1 | 63* | 10* | 14 | 5 | 15
Cc1csc(=O)n1CC(=O)Nc1ccc(C(C)C)cc1 | nt | 1 | nt | 2 | nt
Nc1n[nH]c(-c2ccccc2)n1 | -5 | 0 | 5 | 3 | -13
Cc1ccc(-c2ccc(/C=C(\C#N)C(N)=S)n2C)cc1 | nt | 0 | 79* | 2 | nt
Cc1cc([N+](=O)[O-])ccc1NC(=O)CCC(=O)N1CCCCC1 | -80 | 0 | -4 | 1 | -77*
CCN(CC)CCN(C(=O)C1=COCCO1)c1nc2cc3c(cc2s1)OCO3 | 23 | 0 | 9 | 1 | 19
Cc1ccc(NC(=O)c2cc(C)n(-c3ccccc3)c2C)cc1 | -83 | -4 | -15 | -13 | -82*
Cc1nn(-c2nc(-c3ccco3)cc(C(F)(F)F)n2)c(C)c1Br | 8 | 4.7* | 4 | 2 | -8
CCOC(=O)Cn1c(S(=O)(=O)Cc2ccc(F)cc2)nc(-c2ccccc2)c1-c1ccccc1 | 89* | -2 | -1 | -6 | 40
COc1ccc(C(=O)Nn2c(SCC(=O)NC3CCCCC3)nc3ccccc3c2=O)cc1 | -73 | -5 | 2 | -8 | -64*
Clc1cccc(Nc2ncnc3ccc(Br)cc23)c1 | -33 | 0 | 41 | -8 | -32
Clc1ccc(CNC2CCN(Cc3ccccc3)CC2)cc1 | 81* | 2 | 0 | 0 | 40
COC(=O)C1SCC2C(=O)N(Cc3ccc(Cl)c(Cl)c3)CC(=O)N21 (centres undefined) | 2 | 0 | 5 | 2 | 2
O=C1C=CN2CCCCC2CC1 (centres undefined) | nt | -1 | 1 | -1 | nt
Cc1cc(NC(=S)NC(=O)CC(C)C)ccc1Br | 13 | 1 | 64* | 3 | 7
SMILES | HSF1 activator | NR0B1 inh | AHR activator | FXN GAA850 act | HSF1 inh
Oc1cc(-c2ccccc2)c2ccccc2c1 | 157* | 0 | 4 | 0 | 117
C/C(=N\N(c1ccccc1)c1ccccc1)c1ccc(O)cc1 | 26 | 2 | -1 | 1 | 3
COc1cccc(C(=O)OCC(=O)Nc2ccc(N3CCOCC3)cc2)c1 | nt | 0 | -1 | 2 | nt
CCN(CC)c1ccc(S(=O)(=O)N2CCOCC2)cc1NC(=O)COC(=O)c1cccnc1SC | -4 | 1 | 0 | 0 | 0
CCOC(=O)c1ccc(CNC(=O)c2cc(COc3ccccc3SC)on2)o1 | 12 | 2 | 17 | 4 | -7
Cc1ccc(-n2cc(CNCCCn3cccn3)c(-c3cccc(C)c3)n2)cc1 | 8 | -1 | 7 | -1 | 7
O=C(Nc1ccc(Cl)cc1)c1ccc2c(c1)OCO2 | 60* | 3 | -3 | -1 | 33
Nc1cccc2c1C(=O)N(C(=O)/C=C/c1cccc(Br)c1)C2=O | 106* | 1 | nt | 4 | 130

Screening results from PubChem BioAssay.
